For 31 compounds, composite z-score results are on record in PubChem BioAssay.

Molecules are shown by their SMILES.

This experiment relates to Sonic hedgehog protein (Shh). Put plainly: small-molecule binders of Shh protein, primary screen, biochemical, small-molecule microarray, 635/667 nm fluorescence (AID 1151).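 Further: Shh protein binding to compounds spotted on small-molecule microarray slides; score combines spot fluorescence intensity with signal-to-noise across triplicate slides.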 The conditions noted are these: small-molecule microarray binding, 635 nm fluorescence; higher = more signal.
The compound `COc1cc2c(cc1O)C(c1cccs1)N(Cc1cc3c(cc1Br)OCO3)CC2` (stereo unspecified) gave a composite z-score of 0.305.

`CCC#CCN(Cc1ccccc1Br)[C@H](/C=C/C1CC1)[C@@H](O)Cc1ccccc1` showed a composite z-score of -0.643.

Take `COC(=O)[C@@]1(Cc2ccccc2)[C@H]2c3cc(C(=O)N4CCCC4)n(CCc4ccccn4)c3C[C@H]2CN1C(=O)c1ccccc1`: the composite z-score was 0.311.

`CCCCC(CC)C(O)C1C=CC2C(=O)N(c3ccccc3)C(=O)C2N1Nc1ccccc1F` (stereo unspecified) showed a composite z-score of -0.045.

As to `[N-]=[N+]=Nc1ccccc1[C@@H]1OC(c2ccc(OCCCO)cc2)=N[C@]1(Cc1ccccc1)C(=O)N1CCCCC1`, the composite z-score was found to be 1.15.

For `CC1CC/C=C\[C@H]2OC34C=CCN(C(C)C)C(=O)[C@H]3N(CCO)C(=O)[C@@H]4C2C(=O)O1` (stereo partly specified), the composite z-score is -0.778.

In turn, `CCOC(=O)C1=C[C@@H](C(C)(C)C)N(S(=O)(=O)c2ccc(C)cc2)[C@H]1c1cccc2ccccc12` displayed a composite z-score of -0.165.

For `CC(C)[Si]1(C(C)C)OCc2cc(-c3ccc(-c4ccc(Cl)c(Cl)c4)o3)nc(-c3ccccc3)c21`, the composite z-score is -0.128.

As for `CCCCCCc1nc(Cc2cc(OC)c(OC)c(OC)c2)cc2c1[Si](C(C)C)(C(C)C)OC2`, the composite z-score turned out to be 0.724.

In turn, `C=CC[C@@H](OC(=O)Nc1ccc(SC)cc1)c1ccc(O)c(F)c1` displayed a composite z-score of 1.87.

In the case of `Cc1ccc(NN2C(C(O)c3c(F)cccc3Cl)C=CC3C(=O)N(C4CCCCC4)C(=O)C32)cc1` (stereo unspecified), the composite z-score is -0.216.

In turn, `COc1ccc([Si](C)(C)[C@@H]2[C@@H](CC(=O)N(CCO)Cc3ccccc3)O[C@]3(C(=O)N(Cc4cccc(N5CCCCC5=O)c4)c4ccccc43)[C@H]2C)cc1` gave a composite z-score of 2.06.

Regarding `NC(=O)[C@H]1[C@@H]2C(=O)O[C@@H](c3ccccc3)[C@@H](c3ccccc3)N2[C@@H](c2ccc(OCCO)cc2)[C@]12C(=O)Nc1ccc(C#CCCO)cc12`, the composite z-score worked out at 0.177.

Compound `COc1cc(C(O)C2C=CC3C(=O)N(C)C(=O)C3N2Nc2ccccc2)cc(OC)c1OC` (stereo unspecified) had a composite z-score of -0.153.

`C#Cc1cc2ccccc2oc1=O` yielded a composite z-score of -1.45.

Consider `CC(=O)NCCCC[C@@H]1NC(=O)[C@@H]2C[C@H](C(=O)NCCCCCN)[C@H](c3cccc(OCCO)c3)N2C1=O`, for which the composite z-score turned out to be 1.66.

For the compound `COc1ccc(CCNC(=O)[C@@]2(c3ccc([N+](=O)[O-])cc3)CC(=O)N(C3CCCCC3)[C@@H]2c2ccc(CO)cc2)cc1`, the composite z-score amounted to 0.137.

`NCCCCCNC(=O)[C@@H]1C[C@@H]2C(=O)N[C@@H](CCCCN)C(=O)N2[C@@H]1c1ccc(O)cc1`: the composite z-score was 1.99.

`NCCCCCNC(=O)[C@H]1C[C@H]2C(=O)N3CCC[C@H]3C(=O)N2[C@H]1c1cccc(OCCO)c1` returned a composite z-score of 0.148.

Regarding `COCCOC(=O)N1C(=O)[C@@]2(c3cc(C#CCCO)ccc31)[C@H](c1ccc(OCCO)cc1)N1[C@H](c3ccccc3)[C@H](c3ccccc3)OC(=O)[C@H]1[C@@H]2C(=O)Nc1nc2ccccc2s1`, the composite z-score is 1.97.

Take `COC(=O)C1=CC(CCCO)=CC(c2cccs2)N(C)C=C1C(=O)OC` (stereo unspecified): the composite z-score was -0.369.

`COCCOC(=O)N1C(=O)[C@@]2(c3cc(C#CC4(O)CCCCCC4)ccc31)[C@H](c1ccc(O)cc1)N1[C@H](c3ccccc3)[C@H](c3ccccc3)OC(=O)[C@H]1[C@@H]2C(=O)N1CCN(c2ncccn2)CC1` returned a composite z-score of 0.185.

In turn, `COc1ccc([Si](C)(C)[C@@H]2[C@@H](CCO)O[C@]3(C(=O)N(Cc4cccc(NC(=O)[C@H](C)O)c4)c4ccccc43)[C@H]2C)cc1` had a composite z-score of 0.533.

`Cc1ccc(S[C@]2(C(=O)O)CC(=O)N(C3CCCCC3)[C@@H]2c2ccc(CO)cc2I)cc1` yielded a composite z-score of -0.342.

Take `O=C1C[C@]2(c3ccc([N+](=O)[O-])cc3)C(=O)N(C3CC3)c3cc(CO)ccc3[C@H]2N1CC12CC3CC(CC(C3)C1)C2`: the composite z-score is -0.7.

Consider `COCCCNC(=O)[C@@]1(Sc2ccc(C)cc2)CC(=O)N(C2Cc3ccccc3C2)[C@@H]1c1ccc(CO)cc1`, for which the composite z-score is -1.45.

In turn, `O=C1OCCC=C[C@H]2OC34C=CCN(c5ccc6ccccc6c5)C(=O)[C@H]3N(CCCO)C(=O)[C@@H]4C12` (stereo partly specified) yielded a composite z-score of -1.93.

For `COC(=O)[C@@]1(Cc2ccc(F)cc2)[C@H]2c3cc(C(=O)N(C)C)n(CCc4ccc(OC)c(Br)c4)c3C[C@H]2CN1C(=O)c1ccccc1`, the composite z-score was -1.09.

Turning to `[N-]=[N+]=Nc1ccccc1C[C@@]1(C(N)=O)N=C(c2ccc(OCCCO)cc2)O[C@@H]1c1ccccc1N=[N+]=[N-]`, the composite z-score is -0.535.

With `O=C(NCc1ccc(F)cc1)[C@H]1C[C@H]2C(=O)NCC(=O)N2[C@H]1c1ccc(O)cc1`, the composite z-score is 1.69.

In turn, `C=CCNC(=O)[C@@H]1[C@H]2C(=O)O[C@H](c3ccccc3)[C@H](c3ccccc3)N2[C@H](c2ccccc2OCCO)[C@@]12C(=O)Nc1ccc(C#CCCO)cc12` came in with a composite z-score of 2.03.
